Data: PubChem BioAssay AID1578 (Sanford-Burnham Center for Chemical Genomics, 2009)
About 3,000 (1%) of roughly 290,000 compounds were called active. The sample holds actives, similar compounds and a random draw of the others, so the mix is not that of the screen. Unmarked numbers belong to inactive results. Rule as the data show it: active = inhibition mostly above about 36% (no sharp cut-off); inactive = mostly below about 34%.

Test: NOD1 signaling inhibitors, primary screen, cell-based, luminescence, uHTS (AID 1578);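 also: HEK-293T reporter cells stimulated with the NOD1 agonist gamma-tri-DAP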
Conditions: NOD1-driven NF-kB luciferase reporter cells, at 4 µM, active compounds read high

First: CC(/C=C1\SC(=S)N(CC(=O)O)C1=O)=C\c1ccccc1
Second: O=C(O)c1ccc(N2C(=O)/C(=C/C=C/c3ccccc3)SC2=S)cc1
The inhibition of the first is lower: -14.7% for the first, -13.7% for the second.

Going from `O=C1CCCCN1CCC(=O)N1CCCC(N2CCN(c3ccccc3)CC2)C1` (stereo unspecified) to `CC(=O)c1ccc(N2CCN(C(=O)C(=O)c3cn(CC(=O)N4CCCCCC4)c4ccccc34)CC2)cc1`, the inhibition falls from -1% to -25.9%.

First: CC(C)(C)c1nc(CN2CCCCC2)cc(CN2CCCCC2)c1O
Second: CCOc1ccc(C(=O)CCN2CCCCC2)cc1
The inhibition of the first is lower: -2.5% for the first, 44% for the second.

First: Cc1ccc(C2=NN(C(=O)CCC(=O)O)C(c3cccs3)C2)cc1 (stereo unspecified)
Second: O=C(O)CCC(=O)N1N=C(c2ccco2)CC1c1cccs1 (stereo unspecified)
The inhibition of the first is higher: -4.3% for the first, -15.2% for the second.

Going from `Cc1ccc(C2=NN(C(=O)CCl)C(c3ccco3)C2)o1` (stereo unspecified) to `CC(=O)N1N=C(c2ccco2)CC1c1cccs1` (stereo unspecified), the inhibition rises from -45.6% to -6.4%.

Going from `CCN1CCN(CC(=O)N2N=C(c3cccs3)CC2c2ccc(C)cc2)C(=O)C1=O` (stereo unspecified) to `CCC(=O)N1N=C(c2cccs2)CC1c1ccc(C)cc1` (stereo unspecified), the inhibition rises from -19.6% to 1.5%.

Going from `COc1cc(NC(=O)CN2CCN(c3ccccc3F)CC2)cc(OC)c1` to `COc1ccc(N2CCN(C(=O)c3oc4ccccc4c3NC(=O)Cc3cccc(OC)c3)CC2)cc1`, the inhibition falls from -13.5% to -28.1%.

Going from `CC(C)(C)NC(=S)NCc1cccnc1` to `CSCCC(NC(=O)OCc1ccccc1)C(=O)NCc1cccnc1` (stereo unspecified), the inhibition falls from 5.8% to -10.2%.

Compared with `CCc1ccc(OCC(=O)NNC(=O)c2nn(CC)c(=O)c3ccccc23)cc1`, `COC(=O)C(Cc1ccccc1)NC(=O)CC(C)CC(=O)Nc1ccc(C)cc1` (stereo unspecified) is higher in inhibition: -23.6% for the first, -13.8% for the second.

Going from `CC1(C)CC(=O)C(Sc2ccc(Br)cc2)=C(O)C1` to `COCc1cc(Sc2ccc(Cl)cc2)nc(C)n1`, the inhibition rises from -57.7% to -2.4%.

Compared with `Fc1ccc(-c2nc3nc4ccccc4nc3n2Cc2ccco2)cc1`, `C=CCn1c(COc2ccccc2-c2ccccc2)nnc1SCC(=O)NC(=O)NCc1ccco1` is higher in inhibition: -13.7% for the first, -0.2% for the second.

Compared with `S=c1nc(-c2ccccc2)[nH]c2ccccc12`, `O=C(c1ccccc1)c1c[nH]c2ccccc12` is higher in inhibition: -26.9% for the first, -14.2% for the second.

First: CCC(CC)c1nc(NCCC(=O)O)c2ccccc2n1
Second: CCN(CC)CCCNc1ncnc2ccccc12
The inhibition of the first is higher: -13.4% for the first, -25.6% for the second.

First: COc1ccc(Cl)cc1NC(=O)CCc1nnc2ccc(N3CCC4(CC3)OCCO4)nn12
Second: COc1ccccc1NC(=O)CCc1nnc2ccc(N3CCN(C)CC3)nn12
The inhibition of the first is higher: 10.7% for the first, -20.3% for the second.

First: COc1cc(O)c(C(CCN2CCOCC2)c2ccc(N(C)C)cc2)c(OC)c1 (stereo unspecified)
Second: COc1ccc(NC(=O)CN(C)C(=O)c2ccc3c(c2)S(=O)(=O)N=C2CCCCCN23)cc1
The inhibition of the first is higher: 4.8% for the first, -22% for the second.

First: Cc1ccc(S(=O)(=O)Nc2nc3ccccc3nc2NCC2CCCO2)c(C)c1 (stereo unspecified)
Second: COc1ccccc1NS(=O)(=O)c1ccc2c(c1)NC(=O)C(C)S2 (stereo unspecified)
The inhibition of the first is lower: -1.8% for the first, 49.3% for the second.

Going from `CCSc1nc(N)c(C#N)c(-c2ccccc2Cl)c1C#N` to `COc1ccc(-c2c(C#N)c(N)nc(Sc3ccc(Cl)cc3)c2C#N)cc1`, the inhibition rises from -2.6% to -0.6%.

Compared with `Cc1[nH]c(=O)[nH]c(=O)c1S(=O)(=O)Nc1ccc(Oc2ccccc2)cc1`, `Cc1c(O)ccc2c(=O)c(Oc3ccccc3)coc12` is higher in inhibition: -23.1% for the first, -2.7% for the second.

Compared with `COc1ccc2nc(NCCCO)[nH]c2c1`, `Cc1sc2nc(NCCO)[nH]c(=O)c2c1C` is higher in inhibition: -28.1% for the first, -16% for the second.

First: COc1ccccc1OCCNC(=O)c1cc(SC)ccc1Cl
Second: COc1cc2ncnc(NCc3ccccc3)c2cc1OC
The inhibition of the first is lower: -20.2% for the first, -4.6% for the second.

Going from `Cc1cc(S(=O)(=O)NCCc2ccccc2)c(C)s1` to `c1ccc(CNc2ncnc3ccccc23)cc1`, the inhibition falls from 15.9% to -16.1%.

Compared with `CN(C)c1ccc(/C=C/c2c([N+](=O)[O-])c(=O)n(C)c(=O)n2C)cc1`, `CCc1ccc(/C=C/c2c([N+](=O)[O-])c(=O)n(C)c(=O)n2C)cc1` is higher in inhibition: -9.1% for the first, 22.5% for the second.

Going from `CCOc1ccc(/C=C/c2c([N+](=O)[O-])c(=O)n(C)c(=O)n2C)cc1` to `COc1ccc(/C=C/c2c([N+](=O)[O-])c(=O)n(C)c(=O)n2C)cc1`, the inhibition rises from -27.7% to -2.9%.

Compared with `Clc1nccnc1-c1ccccc1`, `CN(C)CCNc1ncnc2ccccc12` is higher in inhibition: -25.1% for the first, -20.6% for the second.

Compared with `O=C(Nc1nc(-c2ccc(Br)cc2)cs1)c1cccnc1`, `COc1ccc(Nc2nccc(-c3cccc(N)c3)n2)cc1` is higher in inhibition: -26.9% for the first, 6.7% for the second.

First: CC1CCCCC1NC(=O)CSc1nnc(-c2ccccc2)n1N (stereo unspecified)
Second: O=C(CSc1nnc(C2CC2)n1CC1CCCO1)Nc1ccccc1Cl (stereo unspecified)
The inhibition of the first is higher: 11.7% for the first, -9% for the second.

Compared with `O=C(CCl)N(c1ccccc1)C1CCCCC1`, `O=C(CCl)N(C1CCCC1)C1CCS(=O)(=O)C1` (stereo unspecified) is higher in inhibition: 34.4% for the first, 35.5% for the second.

Going from `NS(=O)(=O)c1ccc(CCNC(=O)c2cc(-c3cc(Cl)ccc3O)n[nH]2)cc1` to `Cc1ccc(S(=O)(=O)NC(CC(=O)O)c2cccs2)cc1` (stereo unspecified), the inhibition falls from -5.8% to -21.8%.

Going from `CC(=O)Nc1ccc(NC(=O)[C@@H](NC(=O)N2C[C@H]3C[C@@H](C2)c2cccc(=O)n2C3)C(C)C)cc1` to `CC(C)Cn1c(SCC(=O)N2CCCc3ccccc32)nc2ccccc2c1=O`, the inhibition rises from -3.2% to -2.1%.

Going from `CCN(CCn1cccn1)Cc1cn[nH]c1-c1cccc2ccccc12` to `CCCCCCCCNc1ncnc2ccccc12`, the inhibition rises from -11.1% to 54.9%.

Going from `Cc1cc(=O)oc2c(C)c(OCC(=O)N3CC[C@@]4(O)CCCC[C@H]4C3)ccc12` to `O=C1CSc2ccc(S(=O)(=O)CCC(=O)NC3CCCCC3)cc2N1`, the inhibition rises from -30.1% to -26.4%.

Compared with `COc1cc2ncnc(Nc3ccc4c(c3)OCO4)c2cc1OC`, `COc1cc2ncnc(NCc3cccc(Cl)c3)c2cc1OC` is higher in inhibition: 16.8% for the first, 44.2% for the second.

Going from `COc1ccccc1CNc1ncnc2cc(OC)c(OC)cc12` to `COc1cc2ccccc2cc1C(=O)Nc1ccc2oc(=O)ccc2c1`, the inhibition rises from -12.1% to 46.4%.

Going from `CC1CCN(c2ccc([N+](=O)[O-])cc2C(=O)O)CC1` to `C#CCOC(=O)CCCNc1ccc([N+](=O)[O-])cc1[N+](=O)[O-]`, the inhibition falls from -6.6% to -22.8%.

Going from `COCc1cc(=O)[nH]c(=S)[nH]1` to `COCc1cc(NCc2ccc(Cl)cc2)nc(C)n1`, the inhibition rises from -3.8% to 21%.

Going from `C#CCNC(=O)/C=C/c1ccc(C)cc1` to `CCN1CCN(C(=O)c2ccc3c(c2)N(Cc2ccc(C)cc2)CCS3)CC1`, the inhibition rises from -42.9% to -18.4%.

Going from `COC(=O)C1=C(C(=O)OC)[C@@H]2N(C)c3ccccc3[C@@]23C[C@@H](CO)N(C(=O)NCCBr)C3=N1` to `O=C(NCc1ccco1)C(Cc1ccccc1)N1C(=O)C2C3C=CC(C3)C2C1=O` (stereo unspecified), the inhibition rises from -2.6% to 1.7%.

Compared with `Cc1cc(C)nc(SCc2nnc(SCC(=O)Nc3c(C)cccc3C)o2)n1`, `Cc1cc(C)nc(Nc2cccc(Cl)c2)n1` is lower in inhibition: -14% for the first, -14.1% for the second.

First: CC1CN=C(N(C(=O)Nc2ccccc2)c2ccc(F)cc2)S1 (stereo unspecified)
Second: CSc1nc2ccc(NC(=O)c3ccco3)cc2s1
The inhibition of the first is higher: 1.6% for the first, -41.5% for the second.

Compared with `CCOc1ccc(C(=O)COC(=O)CC)cc1`, `CCOc1ccc(C(=O)COC(C)=O)cc1` is higher in inhibition: -16% for the first, 3.9% for the second.

First: CCCOc1ccc(C(=O)CCN2CCCCC2)cc1
Second: CCOC(=O)N1CCN(C(=O)c2ccc3c(c2)N(Cc2ccc(C)cc2)CCS3)CC1
The inhibition of the first is lower: 35.7% for the first, 45.5% for the second.

First: Cc1occc1C(=O)O/N=C(\N)c1ccccc1
Second: CC(Cl)C(=O)c1c[nH]c2ccccc12 (stereo unspecified)
The inhibition of the first is higher: -8.7% for the first, -10.4% for the second.

Compared with `CCNC(=S)Nc1cccc(F)c1C`, `Brc1ccc(CSc2ncn[nH]2)cc1` is higher in inhibition: -29.3% for the first, 19% for the second.

First: CC(C)(C)NC(=O)CN(C(=O)C1CSC(=O)C1)c1ccc2c(c1)OCCO2 (stereo unspecified)
Second: CCNc1nc(NC(C)C)nc(Oc2ccc(OCCOc3ccc(C)cc3)nn2)n1
The inhibition of the first is higher: -20.5% for the first, -39.7% for the second.

In the case of `Cc1ccc(C2CC(c3cccs3)=NN2C(=O)CCl)cc1` (stereo unspecified), the inhibition was 95.3% (active).
With `COc1ccc(Cl)cc1NC(=O)CCc1nnc2ccc(N3CCN(C)CC3)nn12` the inhibition was 58% (active).
In the case of `N#Cc1c(N)nc(Sc2ccc(Cl)cc2)c(C#N)c1-c1ccccc1Cl`, the inhibition was 83.1% (active).
With `O=C(CCl)N(c1ccccc1)C1CCS(=O)(=O)C1` (stereo unspecified) the inhibition was 93.2% (active).
In the case of `OCCCCCNc1ncnc2ccccc12`, the inhibition was 45.8% (active).
In the case of `COc1cc2ncnc(Nc3cccc(Cl)c3)c2cc1OC`, the inhibition was 45.3% (active).
For `c1ccc(CCNc2ncnc3ccccc23)cc1`, the inhibition was 71.7% (active).
In the case of `CCCCC(=O)OCC(=O)c1ccc(OCC)cc1`, the inhibition was 31.2% (active).
With `CCOc1ccc(C(=O)CCN2CCCCCC2)cc1` the inhibition was 70.2% (active).
In the case of `Cc1ccc(CN2CCSc3ccc(C(=O)N4CCN(c5ncccn5)CC4)cc32)cc1`, the inhibition was 34.2% (active).
With `CCC(C)Oc1cc(-c2ccnc(Nc3cccc(Cl)c3)n2)ccn1` (stereo unspecified) the inhibition was 47% (active).
With `COCc1cc(S(=O)c2ccc(Cl)cc2)nc(C)n1` (stereo unspecified) the inhibition was 84.6% (active).
For `O=C(c1c[nH]c2ccccc12)C(Cl)c1ccccc1` (stereo unspecified), the inhibition was 96.9% (active).
